# Most compounds without a hit are left out; they make up all but 10% or so of the library.
# Pf growth 48h: inhibits P. falciparum growth in the first generation, 48 h. AID 504832. hit rate 5.9% among 310,000. Potency, µM (top dose mostly 28.7 µM), actives largely listed as inhibitors. P. falciparum luciferase growth in erythrocytes, 48 h; active = well fitted inhibition curve with a large enough effect; inconclusive = small, poorly fitted or top-dose-only effect, or another doubt; inactive = no such curve, though single readings can be large or run the other way
#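 Read-out is firefly luciferase luminescence from an integrated reporter in P. falciparum, so falling signal marks reduced parasite growth. Infected erythrocytes were at 2% hematocrit and 0.1% parasitemia (final) in Albumax-supplemented RPMI 1640.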
# Pf growth 96h: P. falciparum growth inhibition at 96 hours; P. falciparum luciferase reporter growth, 96 h; Potency, µM (series often up to 28.7 µM), actives largely listed as inhibitors; hit rate 6.9% among 320,000; active = well fitted inhibition curve with a large enough effect; inconclusive = small, poorly fitted or top-dose-only effect, or another doubt; inactive = no such curve, though single readings can be large or run the other way
#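 Cell-based qHTS: luciferase-tagged P. falciparum in erythrocytes (2% hematocrit, 0.05% parasitemia final) incubated with compounds for 96 hours, 37 C, 5% CO2; luciferase detection reagent then added and luminescence measured.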
# NS1 inh: inhibitors of influenza NS1 protein function | Potency, µM (doses to about 46.1 µM) | hit rate 0.4% among 270,000; also: actives are rising curves; nearly all actives have a fitted effect of over 50% in size
#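 OD600 was taken as the measure of yeast growth restored by compound in an NS1-expressing S. cerevisiae strain. Cells had been washed out of glucose medium and diluted 1:100 into galactose -URA medium, pH 6.0.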
# SARS PLpro yeast: SARS-CoV PLP inhibition in yeast; hit rate 0.19% among 330,000; Potency, µM (top dose mostly 32.9 µM), actives largely listed as activators; S. cerevisiae expressing SARS-CoV PLpro, growth rescue; also: nearly all actives have a fitted effect of over 55% in size
# Hits are given with their value; 0 = inactive; ? = inconclusive; - = not tested or not shown; [ ] = dose if it differs, or a comment. Unless noted, calls follow the shape of the full dose curve.
SMILES,Pf growth 48h,Pf growth 96h,NS1 inh,SARS PLpro yeast
COc1ccc(C)cc1Nc1n[n+](-c2ccccc2)c(-c2cc(OC)c(OC)cc2Br)s1,?,9.3µM,0,0
COc1cccc(NC(=O)C(C)N2C(=O)c3ccccc3C2=O)c1 (stereo not drawn),0,?,0,0
CC(=O)Nc1ccc(SC[C@H](c2ccccc2)N2CCN(CCc3ccccc3)CCC2=O)cc1,13µM,7.4µM,0,0
O=C(CN1CCN(C(=O)C2CCCO2)CC1)Nc1cc(Cl)ccc1Cl (stereo not drawn),?,0,0,?
Cc1noc(/C=C/c2ccccc2F)c1S(=O)(=O)N1CCC(C(=O)N2CCN(C)CC2)CC1,0,0,0,0
COc1cc(/C=N/NC(=S)NC2CC3CCC2C3)ccc1O (stereo not drawn),0,?,0,0
CC(O)CO (stereo not drawn),0,?,-,0
CC(C)c1ccc2[nH]c(O)c(N=NC(=O)c3ccc(CSc4nncn4C)cc3)c2c1,0,5.2µM,0,0
Cc1ccc(C(=O)C(C)Oc2cccc(NC(=O)c3ccco3)c2)cc1 (stereo not drawn),2.9µM,0,0,0
CC(C)(OC(=O)c1ccc(F)cc1)c1cc2ccccc2c(=O)o1,0,0,-,0
COc1ccccc1CNC(=O)CN1C(=O)NC(c2ccccc2)(c2ccc(C)c(C)c2)C1=O (stereo not drawn),9.3µM,9.3µM,-,0
S=C1NC[C@H](CC2CCCCC2)N1CCCCC1CCCCC1,?,?,0,0
CCCCOCCCn1c(N)c(C(=O)OC(C)COC)c2nc3ccccc3nc21 (stereo not drawn),4.65µM,?,0,0
COc1cc(Br)c(C(=O)c2nccc3cc(OC)c(OC)cc23)cc1OC,6.57µM,0,0,0
CC(C)C(NC(=O)c1ccc(Cl)cc1)C(=O)NCC1CCCO1 (stereo not drawn),0,0,0,0
CCOC(=O)C1(CCc2ccccc2)CCN(Cc2ccc3c(c2)OCCO3)CC1,0,10.4µM,0,0
COc1ccc(S(=O)(=O)NCc2ccc3c(c2)OCO3)cc1C,-,0,0,0
COc1ccc(CCNC(=O)C2CCCN(S(=O)(=O)c3cc(C)ccc3OC)C2)cc1OC (stereo not drawn),12µM,5.2µM,0,0
Cc1cc(C(=O)N2CCN(C(c3ccccc3)c3ccccc3)CC2)on1,-,0,0,0
CCOc1ccc(NC(=O)c2c3c(nc4ccccc24)CCC3)cc1,4.1µM,3.7µM,0,0
COc1cccc(C(C(=O)NC(C)(C)C)N(CC(C)C)C(=O)CCC(=O)Nc2cc(C)on2)c1OC (stereo not drawn),?,0,0,0
COCCN1CCN(Cc2cn[nH]c2-c2cc3ccccc3o2)CC1,0,0,0,0
O=C(N/C(=C\c1cccc(Br)c1)C(=O)N1CCOCC1)c1ccco1,0,0,0,0
CCN(CC)c1ccc(/C=N/NC(=O)c2ccc3nc[nH]c3c2)c(O)c1,?,?,0,3.16µM
CCOC(=O)C1CCCN(C(=O)c2cnn3c(C(F)F)cc(-c4ccc(C)cc4)nc23)C1 (stereo not drawn),4.65µM,-,0,0
SMILES,Pf growth 48h,Pf growth 96h,NS1 inh,SARS PLpro yeast
NS(=O)(=O)c1nc(S(=O)(=O)O)c2[nH]cnc2n1,-,-,0,-
O=C(CSc1nnnn1Cc1ccccc1)Nc1cccc(F)c1,0,0,0,0
COc1ccc(S(=O)(=O)N2CCC(C(=O)Nc3cc(Cl)ccc3N3CCOCC3)CC2)cc1OC,?,?,-,0
OC(CNCc1ccccc1)Cn1ccc2ccccc21 (stereo not drawn),9.3µM,?,0,0
CCN(CC)C(=O)CSc1nc2ccc(NC(=O)CSc3nccn3C)cc2s1,8.3µM,?,?,0
CCC12CCCN3CCc4c(n(c5ccccc45)C(O)(C(=O)OC)C1)C32 (stereo not drawn),0,0,0,0
O=C1c2ccccc2C(=Nc2ccccc2)C1c1cccc(Br)c1 (stereo not drawn),?,4.1µM,0,0
COC(=O)c1ccccc1NC(=O)CSc1nc(N)cc(N)n1,-,?,0,0
Cc1cc(C(=S)N2CCOCC2)c(C)n1-c1ccc(F)cc1,?,0,0,0
CC(=O)Nc1ccc(S(=O)(=O)NCCc2ccc(S(N)(=O)=O)cc2)cc1,-,10.4µM,0,0
CC(C)c1nnc(NC(=O)C2CCN(C(=O)Nc3ccc(Cl)cc3)CC2)s1,?,0,0,0
Cc1ccc(S(=O)(=O)N2CCN(C(=O)CSc3ncn[nH]3)CC2)c(C)c1,0,0,-,0
CCN(Cc1ccccc1)C(=O)COc1ccccc1,0,8.3µM,0,0
Cc1cccc2sc(NS(=O)(=O)c3ccccc3)nc12,0,0,0,0
COc1ccc2nc(C)cc(N3CCC(C(N)=O)CC3)c2c1,0,0,-,0
COc1cccc(C(=O)NCc2ccc3c(c2)OCO3)c1OC,0,?,0,0
C[C@@H]1CCC(=O)N(CC[C@H](Oc2ccccc2)c2ccccc2)CC1,?,?,0,0
Cc1ccc(CN2C(=O)C(Cc3ccccc3)Nc3ncnc(N4CCCCC4)c32)cc1 (stereo not drawn),1.7µM,4.7µM,-,0
COc1ccc(OC)c(NC(=O)CSC2=C(C#N)C(c3ccco3)C3=C(CCCC3=O)N2)c1 (stereo not drawn),9.28µM,0,0,0
CN1C(=O)C2(C(C#N)=C(N)N(c3ccc(Cl)cc3)C3=C2C(=O)CC(C)(C)C3)c2ccccc21 (stereo not drawn),-,13.1µM,0,0
Cc1oc(C(C)(C)C)cc1C(=O)N1CCN(C(c2ccccc2)c2ccccc2)CC1,5.9µM,12µM,0,0
CC1(C)Cc2c(cnn2-c2cccc(F)c2)C(NC(=O)Cn2cccn2)C1 (stereo not drawn),0,0,0,0
CCc1ccc(C(=O)OCC(=O)c2c(N)n(CC(C)C)c(=O)n(C)c2=O)cc1,?,13µM,-,0
O=C1c2cccc3c([N+](=O)[O-])ccc(c23)C(=O)N1O,0[0.00184 µM],0,0,0
COc1ccccc1N1CCN(C2CCC(C)CC2)CC1 (stereo not drawn),0,0,0,0
SMILES,Pf growth 48h,Pf growth 96h,NS1 inh,SARS PLpro yeast
CCN1CCN(C2CC(=O)NC2=O)CC1 (stereo not drawn),0,8.3µM,-,0
O=C(COC(=O)c1ccc(O)cc1O)Nc1ncc(Cl)cc1Cl,0,0,-,0
CCCOc1ccc(S(=O)(=O)NNC(=O)c2cc3ccccc3o2)cc1,0,0,0,0
Cc1c(C)n(Cc2ccccc2)c2ccc(C(=O)OCCCN(C)C)cc12,?,4.15µM,0,0
CCCCc1nc(N2CCOCC2)c(C#N)c2c1COC(C)(C)C2,6.57µM,9.28µM,0,0
COc1ccc(CCNC(=O)C/C(C)=N/NC(=O)c2ccc(N)cc2)cc1OC,0,?,0,0
COc1ccc(CCNC(=O)C2CCN(S(=O)(=O)c3cccc4cccnc34)CC2)cc1OC,0,17µM,0,0
CC(=O)c1cnc2nc(SCc3ccc(Cl)cc3)nn2c1C,0,0,0,0

# High-throughput results: PubChem, National Center for Advancing Translational Sciences (NCATS)
